Results: PubChem BioAssay (EPA / NIEHS)
Active and inactive are the calls of the source. How the source made its calls: active means hit-call score of the fitted dose curve at least 0.9, where 1 is the maximum; inactive means score below 0.9.

Assay: ATG_ISRE_CIS: Attagene CIS-FACTORIAL HepG2 Assay for human Interferon Regulatory Factor 1 (IRF1) binding to an Interferon-Stimulated Response Element (ISRE) (AID 2282948)
Conditions: HepG2 ISRE cis-reporter (Attagene), mRNA transcription readout; actives raise or lower the signal
Description: ATG_CIS is a cell-based, multiplexed-readout assay that uses HepG2, a human liver cell line, with measurements taken at 24 hours after chemical dosing in a 24-well plate.ATG_ISRE_CIS is one of 52 assay component(s) measured or calculated from the ATG_CIS assay. It is designed to make measurements of mRNA induction, a form of inducible reporter, as detected with fluorescence intensity signals by Reverse transcription polymerase chain reaction (RT-PCR) and Capillary electrophoresis technology.Data from the assay component ATG_ISRE_CIS was analyzed into 1 assay endpoint. This assay endpoint, ATG_ISRE_CIS, was analyzed with bidirectional fitting relative to DMSO as the negative control and baseline of activity. Using a type of inducible reporter, measures of mRNA for gain or loss-of-signal activity can be used to understand the reporter gene at the transcription factor-level as they relate to the gene IRF1. Furthermore, this assay endpoint can be referred to as a primary readout, because this assay has produced multiple assay endpoints where this one serves a reporter gene function. To generalize the intended target to other relatable targets, this assay endpoint is annotated to the dna binding intended target family, where the subfamily is interferon regulatory factors.
Human liver HepG2 cells are transiently transfected with multiple reporter transcription units (MRTUs) in 6-well plates using FuGene 6 reagent (Roche; 3 ml FuGene/1 mg DNA). The MRTU constructs are regulated by a cis-regulating element (promoter). […] A major difference between the CIS and TRANS system is that in CIS activities of endogenous TFs are measured, whereas the TRANS assay evaluates changes in activities of exogenous, chimeric NR-Gal4 proteins. […] At the end of 24 hour incubation, total RNA was isolated using TriZol reagent (Invitrogen). The isolated RNA is then reverse-transcribed using oligo(dT) primer and Mo-MLV reverse transcriptase (Invitrogen) with DNAse I (Ambion) treatment for 30 min. The one-tenth of the produced cDNA was amplified by PCR using Taq DNA polymerase (Invitrogen) and two reporter sequence-specific primers. The PCR products were fluorescently labeled by primer extension with 6-arboxyfluorescein (6-FAM) 5'-labeled reporter sequence-specific primer (2 min at 95 C, 20 s at 68 C and 10 min at 72 C) and these products were digested with 5U of HpaI (New England Biolabs) for 2h at 37 C. The fragments were purified using Qiaquick PCR columns (Qiagen), analyzed on an ABI 3130xL genetic analyzer (Applied Biosystems) with peak positions identified by using a set of X-rhodamine (ROX)-labeled MapMarker1000 molecular weight standards (BioVentures). The raw capillary electrophoresis data was processed using Attagraph software (Attagene).

outcome, inactive:
CCCCCC[C@@H](O)C/C=C\CCCCCCCC(=O)O
CCC(C)=NO
O=[N+]([O-])c1ccc2nc[nH]c2c1
OCCc1ccccn1
CCCC(=O)OC/C=C(\C)CCC=C(C)C
Cc1cc(O)cc(C)c1Cl
NC(N)=Nc1nc(CSCCC(N)=NS(N)(=O)=O)cs1
COC(=O)[C@]1(C)CCC[C@@]2(C)[C@H]1CC=C1C=C(C(C)C)CC[C@@H]12
Cc1ccccc1S(N)(=O)=O
CC/C=C\CCO
CC(O)(P(=O)(O)O)P(=O)(O)O
CN(C)Cc1cc(C(C)(C)C)c(O)c(C(C)(C)C)c1
CCc1cc(C(N)=S)ccn1
NC(=O)c1ccc([N+](=O)[O-])cc1Cl
C=CCOC(=O)C(=C)C
CNC(=C[N+](=O)[O-])NCCSCc1csc(CN(C)C)n1
CC(C)CC(=O)CC(C)C
CCCCNC(N)=O
C1=CCC=C1
CCOC(=O)CC(=O)OCC
O=C1NC(=O)C2CC=CCC12 (stereo not given)
O=C(O)c1ccccc1C(=O)O
O=C1CCCCCCCCCCCCCC1
CCCCCC1CCCC(=O)O1 (stereo not given)
O=C(O)/C=C\C(=O)O
C=CN1CCCCCC1=O
Sc1nc2ccccc2s1
O=[N+]([O-])c1ccccc1C(F)(F)F
C[Si](C)(C)O[Si](C)(C)O[Si](C)(C)C
CC(=O)c1nccs1
CC(C)CC(=O)CC(C)CC(C)C (stereo not given)
CCCCCCOC(=O)CCCCCCCC(=O)OCCCCCC
F[B-](F)(F)F
Clc1ccccn1
CC=CC(=O)O
CCCCCCC(O)CCCCCCCCCCC(=O)OC (stereo not given)
Brc1ccc(Oc2ccc(Br)cc2)cc1
Oc1cccc2ccccc12
CC(C)CC(=O)O
COC(=O)CCSCCC(=O)OC
